PLC-beta3 inh = blocks human PLC-beta3 enzyme activity. inhibition, % at 12.2 µM. Purified PLC-beta3, fluorogenic substrate, fluorescence. 370,000 tested, 0.18% active. Q01970;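 further: 0% = median of compound wells on plate and 100% = full blocker control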
ADAM17 inh = ADAM17 inhibition, QFRET primary screen. recombinant ADAM17, EDANS/DABCYL FRET peptide cleavage. inhibition, % at 6.95 µM. 370,000 tested, 0.83% active;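 active means inhibition above the mean of compounds lying between control limits plus 3 SD, set per campaign, cut at about 8.5% in these data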;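 further: 0% = DMSO-only wells as the low control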
proKLK7 act = activates the human kallikrein-7 zymogen. purified proKLK7, EDANS-DABCYL substrate fluorescence; 100% is mature enzyme control, 0% vehicle. activation, % at 7 µM. 370,000 tested, 0.9% active. AID 652039;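 active means activation above the mean of all tested compounds plus 3 SD, computed per campaign excluding outliers beyond control limits, cut at about 13% in these data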
ADAM10 inh = inhibitors of human ADAM10 | recombinant ADAM10, EDANS/DABCYL FRET peptide cleavage, 3 h | inhibition, % at 7 µM | AID 720582 | 370,000 tested, 0.62% active;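 active means inhibition above a per-campaign cutoff equal to the mean of compounds falling between control-based bounds plus 3 SD, cut at about 20% in these data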;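 further: 0% = DMSO wells while the 100% control is not disclosed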
PLC-gamma1 inh = PLC-gamma1 (human) inhibition, primary screen | purified PLC-gamma1, fluorogenic substrate, fluorescence | inhibition, % at 12.2 µM | 370,000 tested, 0.84% active | AID 720700; in the data active means inhibition above about 9.5%
ADAM10 counter = ADAM10 inhibition, counter-screen for ADAM17 exosite hits; inhibition, % at 6.95 µM; 2,900 tested, 47% active; AID 743256; recombinant ADAM10, EDANS/DABCYL FRET peptide cleavage, 3 h; shares compounds with ADAM17 inh;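 active means mean inhibition over the triplicate runs exceeds the activity threshold set in the earlier primary screen, cut at about 20% in these data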;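 further: 0% = DMSO wells and 100% = marimastat wells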
ADAM17 confirm = human ADAM17 inhibition, confirmation. shares compounds with ADAM17 inh. recombinant ADAM17, EDANS/DABCYL QFRET peptide cleavage. inhibition, % at 6.95 µM. 2,900 tested, 65% active;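 active means mean inhibition across replicates above the hit cutoff set in the primary screen, cut at about 8.5% in these data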;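 further: 0% = DMSO wells and 100% = marimastat wells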
PLCgamma1 ctr = inhibits human PLC-gamma1 in PLC-beta3 counter-screen. purified PLC-gamma1, fluorogenic substrate, fluorescence. shares compounds with PLC-gamma1 inh. AID 743258. inhibition, % at 12.3 µM. 3,300 tested, 3.1% active; in the data active means inhibition above about 9.5%
PLCb3 confirm = confirmation of human PLC-beta3 inhibitors. shares compounds with PLC-gamma1 inh. purified PLC-beta3, fluorogenic substrate fluorescence. inhibition, % at 12.3 µM. 3,300 tested, 1% active
* hit, by the source's call. Compounds with a hit are over-represented: about 2.9% of the library has one in this group of screens. Unless noted, no stated cut-off is given here; in the data, active means inhibition above about 11%; inactive means the rest.

How did COc1cc(/C=C(\C#N)c2ccccn2)ccc1OCc1ccc(Cl)cc1 do in these assays?
PLC-beta3 inh: -17; ADAM17 inh: 5; proKLK7 act: 0; ADAM10 inh: 10; PLC-gamma1 inh: -10

How did CC1CCC(NC(=O)C(NS(=O)(=O)c2cccc3nsnc23)C(C)C)CC1 (stereo not drawn) do in these assays?
PLC-beta3 inh: -3; ADAM17 inh: 13*; proKLK7 act: 0; ADAM10 inh: 1; PLC-gamma1 inh: 11*; ADAM10 counter: 5; ADAM17 confirm: 7; PLCgamma1 ctr: 3; PLCb3 confirm: 2

What do the screens show for `C/C(=N\N=C1\NC(=O)CS1)c1cccs1`?
PLC-beta3 inh: 6; ADAM17 inh: 11*; proKLK7 act: 1; ADAM10 inh: 16; PLC-gamma1 inh: 13*; ADAM10 counter: 9; ADAM17 confirm: 7; PLCgamma1 ctr: 2; PLCb3 confirm: 3

Results for O=C(Nc1cccc([N+](=O)[O-])c1)Nc1ccc2c(c1)OCCO2 ?
PLC-beta3 inh: -1; ADAM17 inh: 8.9*; proKLK7 act: 0; ADAM10 inh: 12; PLC-gamma1 inh: 10*; ADAM10 counter: 12; ADAM17 confirm: 8; PLCgamma1 ctr: 1; PLCb3 confirm: 3

How did CC1CCN(C2(O)C(=O)Nc3ccc([N+](=O)[O-])cc32)CC1 (stereo not drawn) do in these assays?
PLC-beta3 inh: 14*; ADAM17 inh: 11*; proKLK7 act: 0; ADAM10 inh: 17; PLC-gamma1 inh: 10*; ADAM10 counter: 12; ADAM17 confirm: 8; PLCgamma1 ctr: -3; PLCb3 confirm: 3

How did CCOc1ccc(N=Nc2c(=O)[nH]n3c(=O)cc(C)[nH]c23)cc1 do in these assays?
PLC-beta3 inh: 4; ADAM17 inh: 10*; proKLK7 act: 0; ADAM10 inh: 13; PLC-gamma1 inh: 4; ADAM10 counter: 15; ADAM17 confirm: 12*

How did O=C1NC(c2ccc(Cl)cc2)Nc2ccccc21 (stereo not drawn) do in these assays?
PLC-beta3 inh: -33; ADAM17 inh: -27; proKLK7 act: 3; ADAM10 inh: -81; PLC-gamma1 inh: -25

Results for COc1cccc2sc(N(CCCN(C)C)C(=O)c3ccc(S(=O)(=O)N4CCc5ccccc5C4)cc3)nc12 ?
PLC-beta3 inh: -6; ADAM17 inh: -2; proKLK7 act: -2; ADAM10 inh: 5; PLC-gamma1 inh: 3

Results for Cc1cccc(C(C#N)c2nc3ccccc3nc2C(F)(F)F)c1 (stereo not drawn) ?
PLC-beta3 inh: 5; ADAM17 inh: 8.7*; proKLK7 act: 0; ADAM10 inh: 18; PLC-gamma1 inh: 9.8*; ADAM10 counter: 10; ADAM17 confirm: 4; PLCgamma1 ctr: 1; PLCb3 confirm: -2

How did COc1ccc(CNC(=O)[C@H](C)NC(=O)C2CCN(C(=O)[C@@H](N)CCSC)CC2)cc1 do in these assays?
PLC-beta3 inh: 10; ADAM17 inh: -1; proKLK7 act: -1; ADAM10 inh: -7; PLC-gamma1 inh: 3

What do the screens show for `O=C(NCc1ccco1)c1ccc(Br)c(S(=O)(=O)N2CCCCC2)c1`?
PLC-beta3 inh: 9; ADAM17 inh: 13*; proKLK7 act: 0; ADAM10 inh: 8; PLC-gamma1 inh: 11*; ADAM10 counter: 25*; ADAM17 confirm: 5; PLCgamma1 ctr: -2; PLCb3 confirm: 1

What do the screens show for `Cc1oc2cc(OCC(=O)O)ccc2c(=O)c1Oc1ccccc1`?
PLC-beta3 inh: -11; ADAM17 inh: -5; proKLK7 act: -1; ADAM10 inh: -7; PLC-gamma1 inh: -8

What do the screens show for `C[C@@H]1CCN(C2CC2)S(=O)(=O)c2ccc(N3CC[C@H](N(C)C)C3)cc2O1`?
PLC-beta3 inh: -2; ADAM17 inh: -3; proKLK7 act: 0; ADAM10 inh: -12; PLC-gamma1 inh: 0

How did Cc1nn(C)c(Cl)c1CN1CCCC(CCC(=O)NCc2ccccc2F)C1 (stereo not drawn) do in these assays?
PLC-beta3 inh: -2; ADAM17 inh: -1; proKLK7 act: 0; ADAM10 inh: -15; PLC-gamma1 inh: 0

How did COC(=O)[C@@]12CCCCC3=C1N(CCC3)C(=O)[C@H]2CC(=O)N1CCC(c2ccccc2)CC1 do in these assays?
PLC-beta3 inh: -1; ADAM17 inh: -2; proKLK7 act: 1; ADAM10 inh: -2; PLC-gamma1 inh: 1

How did O=C(Nc1ccc([N+](=O)[O-])cc1)Nn1cnnc1 do in these assays?
PLC-beta3 inh: 4; ADAM17 inh: 10*; proKLK7 act: 0; ADAM10 inh: 6; PLC-gamma1 inh: 12*; ADAM10 counter: 5; ADAM17 confirm: 8; PLCgamma1 ctr: -3; PLCb3 confirm: -3

How did CC(C)(C)NC(=O)NC(=O)CN1c2cccc3cccc(c23)S1(=O)=O do in these assays?
PLC-beta3 inh: -193; ADAM17 inh: -53; proKLK7 act: 1; ADAM10 inh: -104; PLC-gamma1 inh: -125

Results for O=C(Nc1cccc(O)c1)c1ccc(S(=O)(=O)N2CCCCCC2)cc1 ?
PLC-beta3 inh: -2; ADAM17 inh: 10*; proKLK7 act: 0; ADAM10 inh: 10; PLC-gamma1 inh: 11*; ADAM10 counter: 12; ADAM17 confirm: 7; PLCgamma1 ctr: 1; PLCb3 confirm: -4

What do the screens show for `CC(C)c1ccc(-n2nnnc2SCC(=O)NC2CC2)cc1`?
PLC-beta3 inh: -5; ADAM17 inh: 0; proKLK7 act: 0; ADAM10 inh: -1; PLC-gamma1 inh: 2

Results for CCOC(=O)CC1(C)Oc2ccccc2N1S(=O)(=O)c1ccc(C)cc1 (stereo not drawn) ?
PLC-beta3 inh: 4; ADAM17 inh: 9.9*; proKLK7 act: 0; ADAM10 inh: 14; PLC-gamma1 inh: 9.8*; ADAM10 counter: 8; ADAM17 confirm: 6; PLCgamma1 ctr: -1; PLCb3 confirm: -5

Results for Cc1cc(Cl)ccc1OCC(=O)N1CCCN(C(=O)COc2ccc(Cl)cc2C)CC1 ?
PLC-beta3 inh: 4; ADAM17 inh: 9.5*; proKLK7 act: 0; ADAM10 inh: 14; PLC-gamma1 inh: 10*; ADAM10 counter: 26*; ADAM17 confirm: 14*; PLCgamma1 ctr: -9; PLCb3 confirm: -4
